Laboratory results published in PubChem BioAssay (NCI).
This is part of a sample that, as a whole, favours compounds with a hit. Of some 79,000 tested, about 15% had one in any assay. Cut-off read from the data, not from the text of the source: active = growth inhibition above about 70%; inactive = the rest.

Columns and labels:
[1] = NCI Yeast Anticancer Drug Screen. Data for the rad50 strain (AID 155);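 note: 0% = growth of vehicle-only cultures of the same strain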; conditions: S. cerevisiae rad50 strain growth inhibition, hits give high values; at 50.0 µM unless noted
In short: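 A DNA repair-deficient yeast mutant serves as the test organism; compound-induced growth inhibition is calculated against vehicle-treated cells.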

[2] = NCI Yeast Anticancer Drug Screen. Data for the mec2-1 strain (AID 157); conditions: S. cerevisiae mec2-1 strain, hits give high values; at 50.0 µM unless noted
In short: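 Vehicle-treated cultures served as reference for growth inhibition of compound-exposed mec2-1 yeast.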

[3] = NCI Yeast Anticancer Drug Screen. Data for the sgs1 mgt1 strain (AID 161);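 note: 0% = growth of cultures given vehicle only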; conditions: S. cerevisiae sgs1 mgt1 strain, hits give high values; at 50.0 µM unless noted
In short: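 Inhibition of yeast growth, normalised to vehicle-treated controls, is reported for a strain bearing genetic alterations in DNA damage repair.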

[4] = NCI Yeast Anticancer Drug Screen. Data for the cln2 rad14 strain (AID 165);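 note: 0% = growth equal to vehicle treated cultures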; conditions: S. cerevisiae cln2 rad14 strain, hits give high values; at 50.0 µM unless noted
In short: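 Each compound was tested on cln2 rad14 yeast. Inhibition of growth was calculated against vehicle-exposed controls.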

[5] = NCI Yeast Anticancer Drug Screen. Data for the bub3 strain (AID 167); conditions: S. cerevisiae bub3 mutant strain, hits give high values; at 50.0 µM unless noted
In short: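 Inhibition values come from growth of compound-treated mutant yeast normalised to vehicle-treated controls.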

[6] = NCI Yeast Anticancer Drug Screen. Data for the mlh1 rad18 strain (AID 175); conditions: S. cerevisiae mlh1 rad18 strain growth inhibition, hits give high values; at 50.0 µM unless noted
In short: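 Vehicle-treated cultures served as the reference for growth inhibition in a yeast strain carrying DNA damage repair alterations exposed to each compound.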

Measured: growth inhibition

CCOC(=O)CSCC(C)C(=O)OC (stereo not given)
inactive: [1] -0.3% | [2] -0.5% | [3] -2.7% | [4] 7.2% | [5] 2.5% | [6] 2.25%

COC1OC(CO)C(O)C1OS(C)(=O)=O (stereo not given)
inactive: [1] -11.7% | [2] -4.25% | [3] -10.3% | [4] -1.2% | [5] -4.45% | [6] -8.3%

C1C2OC2CC2OC12 (stereo not given)
inactive: [1] -13.4% | [2] -9.35% | [3] -1.2% | [4] 55.8% | [5] -1.05% | [6] -4.25%

COc1ccc(/C(C)=C\C(=O)O)cc1
inactive: [1] -1.95% | [2] -3.2% | [3] -9.55% | [4] -43.2% | [5] -40% | [6] 7.15%

Clc1cccc(C2ON=C(c3ccccc3)N2C23CC4CC(CC(C4)C2)C3)c1Cl (stereo not given)
inactive: [1] 10.3% | [2] -6.55% | [3] 7.95% | [4] -13.5% | [5] -4% | [6] -3.95%

CCC1([N+](C)(C)C)CSC1C (stereo not given)
inactive: [1] 5.15% | [2] 2.9% | [3] 4.35% | [4] -26.6% | [5] -8.65% | [6] -0.95%

O=C1NCC(CCl)O1 (stereo not given)
inactive: [1] 8.3% | [2] -12.2% | [3] -2.15% | [4] 9.3% | [5] 18.1% | [6] 1.9%

CCN(CC)C(=O)c1c(Cl)cc(N(CC)CC)oc1=O
inactive: [1] -21.7% | [2] -11.8% | [3] -42% | [4] -23.5% | [5] -41.1% | [6] -54.5%

CS(=O)(=O)OCC1OC(n2ncc(=O)[nH]c2=O)C(O)C1O (stereo not given)
inactive: [1] 6.9% | [2] 13.7% | [3] -7.1% | [4] -2.45% | [5] 2.95% | [6] 11%

O=C(O)CSCC(=O)Nc1ccccc1Cl
inactive: [1] -11.6% | [2] -10.3% | [3] 14.6% | [4] 6.05% | [5] 4.3% | [6] -0.35%

CCOc1ccccc1NC(=O)C(=O)C(C(=O)c1ccc2ccccc2c1)C1OC(=O)c2ccccc21 (stereo not given)
inactive: [1] -4% | [2] 4.35% | [3] 13.6% | [4] -50% | [5] 12.5% | [6] 0.45%

CC(C)COC(=O)c1ccccc1
inactive: [1] 35% | [2] 7.95% | [3] 20.1% | [4] -18.4% | [5] -9.6% | [6] 3.6%

CCCC(=O)N(CCC(C)C)c1ccccc1
inactive: [1] -12.6% | [2] 6.3% | [3] 2.45% | [4] 9.9% | [5] -9.25% | [6] -7.8%

COc1cc(/C=C/C(=O)c2c(=O)o[nH][n+]2-c2ccccc2)ccc1[O-]
inactive: [1] -3.75% | [2] -7.1% | [3] 16.1% | [4] 20.9% | [5] -1.85% | [6] -18.1%

Cc1cc(Cl)c(OCC(=O)O)cc1C
inactive: [1] -8.2% | [2] -9.45% | [3] -9.25% | [4] -8.3% | [5] -14.6% | [6] -1.9%

Nc1cc([N+](=O)[O-])ccc1C(=O)O
inactive: [1] 15.2% | [2] 0.05% | [3] -11.4% | [4] -3.1% | [5] 2.65% | [6] -14.3%

CCC(C)(CC)c1ccc(C)cc1OC
inactive: [1] -4.9% | [2] 8.15% | [3] -7.1% | [4] 18.6% | [5] 24.6% | [6] 6.9%

CC(=O)Oc1ccccc1C(=O)N(N)CCSc1ccc(Cl)cc1
inactive: [1] -0.45% | [2] 1.15% | [3] 11.2% | [4] -32.2% | [5] -12.5% | [6] -1%

O=C1CC2c3ccccc3CCN2C2=C1CCC2 (stereo not given)
inactive: [1] 13.6% | [2] 13.1% | [3] -0.4% | [4] -16.2% | [5] 0.5% | [6] 18.7%

CC1=CCCC2C(C=O)(C1)CC(C)C2(CO)CC/C(=C/CO)CO (stereo not given)
inactive: [1] 3.8% | [2] 4.05% | [3] -5.5% | [4] 32.8% | [5] -3.4% | [6] -5.7%
